Molecules are shown by their SMILES. Results filed as inconclusive are left out. The source made the active and inactive calls. Unless noted, calls come from the whole dose curve.

The nature of test [1]: Nuclear factor erythroid 2-related factor 2/antioxidant responsive element (Nrf2/ARE) small molecule agonists: qHTS cell viability counter screen in human keratinocytes (AID 1919968; active = well fitted curve in the direction sought with a large enough effect in the repeat runs; an effect the other way counts as inactive or inconclusive; note: nearly all actives have a fitted effect of over 55% in size; note: potency is the fitted concentration of half-maximal effect). The procedure, abridged:
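Measured as CellTiter-Fluor fluorescence, this readout tracks cytotoxicity in the same wells as the ARE-luciferase screen. HaCaT reporter cells (1,500/well) received compounds after a 5 h pre-incubation and were exposed for 23 h.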

Test [2] in a line: Nuclear factor erythroid 2-related factor 2/antioxidant responsive element (Nrf2/ARE) small molecule agonists: luciferase reporter gene qHTS assay in human keratinocytes (AID 1919969). Note: nearly all actives have a fitted effect of over 35% in size.
Test [3] deals with Gonadotropin-releasing hormone receptor (Homo sapiens) (UniProt P30968). Description: Human gonadotropin-releasing hormone receptor (GnRHR) small molecule agonists, calcium flux assay in GnRHR-HEK293 cells (AID 1920063). Note: nearly all actives have a fitted effect of over 35% in size. The procedure, abridged:
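Fluorescence kinetics (480 nm excitation, 540 nm emission; 3 min, 1 s steps) report calcium mobilisation in human GnRHR-HEK293 cells in agonist mode. Dye incubation: 1 h, 37 C.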
For orientation: A change in cytosolic calcium serves as a functional read-out for many receptors and channels.

Test [4] deals with KiSS-1 receptor (Homo sapiens) (UniProt Q969F8). The test is described as follows: Human kisspeptin (KISS1R) small molecule agonists, calcium flux assay in KISS1R-HEK293 cells (AID 1920064; active = well fitted curve in the direction sought with a large enough effect in the repeat runs; an effect the other way counts as inactive or inconclusive). In short, it runs like this: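 Measures KISS1R agonism through calcium-sensitive dye fluorescence in stably transfected HEK293 cells, read for 3 min after pin-tool compound delivery; 15-point titrations in triplicate.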
Chain of KiSS-1 receptor (Homo sapiens) (Q969F8 whole entry, looked up): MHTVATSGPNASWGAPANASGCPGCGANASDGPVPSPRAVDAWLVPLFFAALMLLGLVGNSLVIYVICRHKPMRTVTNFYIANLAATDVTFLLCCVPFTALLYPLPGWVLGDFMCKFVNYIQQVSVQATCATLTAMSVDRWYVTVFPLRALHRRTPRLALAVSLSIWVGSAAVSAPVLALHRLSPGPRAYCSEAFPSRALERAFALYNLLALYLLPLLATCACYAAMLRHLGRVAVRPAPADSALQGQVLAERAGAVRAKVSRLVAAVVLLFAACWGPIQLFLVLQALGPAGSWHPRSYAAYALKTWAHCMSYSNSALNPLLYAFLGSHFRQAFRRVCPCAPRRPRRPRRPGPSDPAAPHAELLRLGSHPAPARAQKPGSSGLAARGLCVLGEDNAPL

Test [5] is described as follows: p53 small molecule agonists, cell-based qHTS assay with human liver microsomes (AID 1963577). In short, it runs like this:
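Fluorescence of the beta-lactamase reporter in p53RE-bla cells, detected with LiveBLAzer substrate (2 h, room temperature, dark), served as the read-out after 16 h compound exposure at 37 C with human liver microsomes and NADPH, each 0.5 mg/mL final.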

Test [6] in a line: p53 small molecule agonists, cell-based qHTS assay with rat liver microsomes (AID 1963578). In short, it runs like this: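 Cells carrying a p53 response element–beta-lactamase reporter were plated and rested 5 h, then dosed with compound in DMSO plus rat liver microsomes and NADPH, each at 0.5 mg/mL final. After 16 h at 37 C, LiveBLAzer substrate was added for 2 h.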
On the technique in general: qHTS replaces the single test concentration by a dilution series.

Test [7] in a line: p53 small molecule agonists, cell-based qHTS assay with rat liver microsomes: qHTS cell viability counter screen (AID 1963580). Note: nearly all actives have a fitted effect of over 45% in size. The procedure, abridged: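 In HCT-116 cells carrying a p53 response element-bla reporter, compounds were metabolically activated in situ by rat liver microsomes with NADPH over 16 h. Cell ATP content then served as the cytotoxicity measure.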
Test [8] can be described thus: p53 small molecule agonists, cell-based qHTS assay: qHTS cell viability counter screen (AID 1963581). Note: nearly all actives have a fitted effect of over 45% in size. The procedure, abridged: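 In the same plates used for the p53 bla reporter, HCT-116 cells given compounds for 16 h at 37 C received CellTiter-Glo; luminescence was recorded 30 min later at room temperature.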
Test [9] is described as follows: p53 small molecule agonists, cell-based qHTS assay (AID 1963582; active = well fitted activation curve with a large enough effect in the signal ratio in the repeat runs, not every such curve was filed as active; the % refers to the signal ratio). The procedure, abridged:
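Compounds are pin-transferred in DMSO onto p53RE-bla cells and incubated 16 h at 37 C. The B/G FRET beta-lactamase substrate is then applied for 2 h at RT and fluorescence recorded.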

The target in test [10] is 5-hydroxytryptamine receptor 2A (Homo sapiens) (UniProt P28223). The test is described as follows: 5-hydroxytryptamine receptor 2A (HTR2A) small molecule antagonists, cell-based qHTS assay (AID 1963586). Note: nearly all actives have a fitted effect of over 45% in size. In short, it runs like this:
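Antagonist-mode intracellular calcium assay: DOI (4 nM) added after 5 min compound pre-incubation at room temperature to dye-loaded HTR2A-CHO cells. Fluorescence followed for 3 min, sampled every second.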

Test [11] has the same target. The test is described as follows: 5-hydroxytryptamine receptor 2A (HTR2A) small molecule agonists, cell-based qHTS assay (AID 1963587). Note: nearly all actives have a fitted effect of over 30% in size. The procedure, abridged:
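HTR2A-CHO cells, plated 18 h at 37 C/5% CO2, dye-loaded 1 h at 37 C; compounds in DMSO added by pin tool (agonist mode). Intracellular calcium flux read as kinetic fluorescence on FDSS over 2 min at 1 s intervals.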

Test [12] addresses Muscarinic acetylcholine receptor M1 (Homo sapiens) (UniProt P11229). Description: Cholinergic receptor muscarinic 1 (CHRM1) small molecule antagonists, cell-based qHTS assay (AID 1963588). Note: nearly all actives have a fitted effect of over 40% in size. In short, it runs like this: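 CHRM1-CHO calcium-flux assay, antagonist mode. Cells were seeded 18 h, dye-loaded 1 h at 37 C and given compound for 5 min at RT, then acetylcholine was added at 50nM. FDSS fluorescence was read 3 min; 15 concentrations, three runs.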

Test [13] has the same target. The test is described as follows: Cholinergic receptor muscarinic 1 (CHRM1) small molecule agonists, cell-based qHTS assay (AID 1963589). Note: nearly all actives have a fitted effect of over 35% in size. In short, it runs like this:
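Each compound was tested at 15 concentrations across three independent runs on dye-loaded CHO cells stably expressing human CHRM1, reading intracellular calcium fluorescence kinetically at 1 sec intervals.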

Test [14] in a line: cAMP Responsive Elements (CRE) small molecule agonists, cell-based qHTS assay (AID 1963590). The procedure, abridged:
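Cell line: CRE-bla HEK 293T; medium DMEM/10% dialyzed FBS/0.1 mM NEAA/1 mM pyruvate/25 mM HEPES; 3 h compound exposure; beta-lactamase FRET readout after 2 h substrate loading at RT.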

Test [15] can be described thus: cAMP Responsive Elements (CRE) small molecule antagonists, cell-based qHTS assay (AID 1963591; active = well fitted inhibition curve with a large enough effect in the signal ratio in the repeat runs, not every such curve was filed as active; the % refers to the signal ratio). In short, it runs like this:
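Inhibition of NKH477-driven (0.25 uM final) CRE-beta-lactamase signal in HEK293T cells, 3 h compound exposure at 37 °C, detected by FRET substrate fluorescence.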

Test [16] deals with Beta-2 adrenergic receptor (Homo sapiens) (UniProt P07550). Description: Adrenergic beta2 receptor (ADRB2) small molecule antagonists, cell-based qHTS assay (AID 1963592). Note: series mostly up to about 92 µM; nearly all actives have a fitted effect of over 50% in size. The procedure, abridged:
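Cells (CHO, stable ADRB2 overexpression) incubated 18-20hr at 37C; compounds added from DMSO; agonist mix (1nM isoproterenol, 100uM IBMX, 25uM Ro-20-1724) added; 0.5hr RT; d2-cAMP and anti-cAMP-cryptate added; 1hr RT; 665/615 nm read.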

The target in test [17] is D(2) dopamine receptor (Homo sapiens) (UniProt P14416). The test is described as follows: Dopamine D2 receptor (DRD2) small molecule agonists, cell-based qHTS assay (AID 1963594). Note: nearly all actives have a fitted effect of over 35% in size. In short, it runs like this:
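HEK293 cells stably expressing DRD2 were cultured 24 h at 37 C, then given Ro20-1724 (0.1 mM final) and compounds for 10 min at room temperature. NKH477 (200nM) was then added for 30 min. cAMP was read by HTRF.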

Test [18] has the same target. Description: Dopamine D2 receptor (DRD2) small molecule antagonists, cell-based qHTS assay (AID 1963595; active = well fitted inhibition curve with a large enough effect in the signal ratio in the repeat runs, with a control signal flat; the % refers to the signal ratio). In short, it runs like this: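 Stable D2 receptor HEK293 line, 24 h after seeding. Compound preincubated 10 min, then quinpirole (12 nM) with forskolin analogue NKH477 (200 nM), 30 min, room temperature. Detection by time-resolved FRET of cAMP.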
Test [19] can be described thus: p53 small molecule agonists, cell-based qHTS assay with human liver microsomes: qHTS cell viability counter screen (AID 1963579). Note: nearly all actives have a fitted effect of over 45% in size. The procedure, abridged:
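Cytotoxicity counter screen: p53RE-bla, 4,000 cells/well; 5 h settle, 37 C/5% CO2; cpd + HLM 0.5 mg/mL + NADPH 0.5 mg/mL (final); 16 h, 37 C; CellTiter-Glo, 30 min RT, luminescence.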

In test [20] the target is Beta-2 adrenergic receptor (Homo sapiens) (UniProt P07550). The test is described as follows: Adrenergic beta2 receptor (ADRB2) small molecule agonists, cell-based qHTS assay (AID 1963593).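 Note: CHO cells stably overexpressing human ADRB2.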 In short, it runs like this: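 CHO cells stably over-expressing ADRB2 were plated overnight at 37C, then dosed with compounds plus a stimulation mix containing 100uM IBMX and 25uM Ro-20-1724 for 0.5hr at room temperature. cAMP was measured by HTRF competition, 1hr.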
Chain of Beta-2 adrenergic receptor (Homo sapiens) (P07550 whole entry, looked up): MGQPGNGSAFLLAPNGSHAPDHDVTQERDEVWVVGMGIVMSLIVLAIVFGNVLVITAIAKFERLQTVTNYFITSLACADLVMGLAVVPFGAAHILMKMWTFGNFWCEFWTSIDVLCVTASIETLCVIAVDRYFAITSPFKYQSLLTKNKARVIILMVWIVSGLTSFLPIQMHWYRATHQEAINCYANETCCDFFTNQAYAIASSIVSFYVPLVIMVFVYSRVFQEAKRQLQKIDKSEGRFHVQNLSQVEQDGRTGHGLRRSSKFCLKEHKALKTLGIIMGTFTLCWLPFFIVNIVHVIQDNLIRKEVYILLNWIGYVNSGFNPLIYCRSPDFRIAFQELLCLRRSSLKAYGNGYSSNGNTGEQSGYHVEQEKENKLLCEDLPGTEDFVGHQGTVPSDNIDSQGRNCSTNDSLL

Chain of 5-hydroxytryptamine receptor 2A (Homo sapiens) (P28223 whole entry, looked up): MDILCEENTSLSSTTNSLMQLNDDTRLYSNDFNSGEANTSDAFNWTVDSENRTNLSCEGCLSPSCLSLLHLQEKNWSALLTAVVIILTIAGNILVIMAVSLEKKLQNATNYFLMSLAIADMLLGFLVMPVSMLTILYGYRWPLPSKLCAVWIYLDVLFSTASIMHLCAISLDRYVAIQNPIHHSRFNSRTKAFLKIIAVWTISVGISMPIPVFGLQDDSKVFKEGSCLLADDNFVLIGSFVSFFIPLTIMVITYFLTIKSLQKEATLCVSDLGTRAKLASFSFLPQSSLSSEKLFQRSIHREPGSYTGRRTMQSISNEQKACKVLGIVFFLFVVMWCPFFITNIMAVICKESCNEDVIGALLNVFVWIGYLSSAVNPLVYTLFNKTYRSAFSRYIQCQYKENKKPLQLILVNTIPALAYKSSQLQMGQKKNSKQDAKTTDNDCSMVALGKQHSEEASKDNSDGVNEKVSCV
Chain of Muscarinic acetylcholine receptor M1 (Homo sapiens) (P11229 whole entry, looked up): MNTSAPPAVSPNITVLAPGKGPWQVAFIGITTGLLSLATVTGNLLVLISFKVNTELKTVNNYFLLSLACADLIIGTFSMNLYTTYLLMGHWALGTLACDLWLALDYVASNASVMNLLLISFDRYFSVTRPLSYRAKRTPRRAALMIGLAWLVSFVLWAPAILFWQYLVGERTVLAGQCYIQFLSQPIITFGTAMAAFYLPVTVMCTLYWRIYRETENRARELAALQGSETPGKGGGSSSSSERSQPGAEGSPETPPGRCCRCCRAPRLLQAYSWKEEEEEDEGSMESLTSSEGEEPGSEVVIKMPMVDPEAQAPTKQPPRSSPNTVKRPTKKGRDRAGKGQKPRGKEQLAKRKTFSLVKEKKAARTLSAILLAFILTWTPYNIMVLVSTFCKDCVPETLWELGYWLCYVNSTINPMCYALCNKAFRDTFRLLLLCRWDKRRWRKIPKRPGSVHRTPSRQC
Chain of Gonadotropin-releasing hormone receptor (Homo sapiens) (P30968 whole entry, looked up): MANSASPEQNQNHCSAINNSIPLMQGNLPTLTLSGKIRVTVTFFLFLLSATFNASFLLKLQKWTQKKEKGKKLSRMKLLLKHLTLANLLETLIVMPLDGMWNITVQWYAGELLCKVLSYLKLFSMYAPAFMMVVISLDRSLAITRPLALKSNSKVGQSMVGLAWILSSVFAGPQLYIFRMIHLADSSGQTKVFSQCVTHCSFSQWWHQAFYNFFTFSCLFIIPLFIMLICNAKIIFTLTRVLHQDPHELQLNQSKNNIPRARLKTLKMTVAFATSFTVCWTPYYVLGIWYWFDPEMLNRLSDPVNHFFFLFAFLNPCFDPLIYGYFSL
Chain of D(2) dopamine receptor (Homo sapiens) (P14416 whole entry, looked up): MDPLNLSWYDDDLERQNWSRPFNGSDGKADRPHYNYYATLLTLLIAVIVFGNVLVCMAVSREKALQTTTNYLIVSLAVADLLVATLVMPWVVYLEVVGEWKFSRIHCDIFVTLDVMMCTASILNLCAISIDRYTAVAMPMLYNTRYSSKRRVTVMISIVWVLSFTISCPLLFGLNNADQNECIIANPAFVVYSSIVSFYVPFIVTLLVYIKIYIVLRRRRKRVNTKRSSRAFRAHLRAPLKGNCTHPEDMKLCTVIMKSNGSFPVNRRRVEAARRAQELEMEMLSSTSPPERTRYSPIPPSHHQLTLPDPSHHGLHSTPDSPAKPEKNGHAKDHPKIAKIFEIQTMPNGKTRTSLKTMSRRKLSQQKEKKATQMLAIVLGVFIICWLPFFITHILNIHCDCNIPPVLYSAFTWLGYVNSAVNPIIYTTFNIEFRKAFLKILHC

For the compound `NC(=S)c1c(Cl)cccc1Cl`, the Potency result in test [1], in test [2], in test [3], in [4], in test [5] and in test [6] was “inactive” in each case. Further, the Potency result in test [7], in test [8], in test [9], in test [10], in test [11] and in [12] was “inactive” each time. The Potency result in test [13], in [14], in test [15], in [16], in test [17] and in test [18] was “inactive” throughout.
As to `N#CCCCl`, the Potency entry in [1], in test [2], in [3], in test [4], in [5] and in test [19] was “inactive” in each case. In addition, the Potency entry in test [7], in test [8], in test [9], in [10], in test [11] and in test [12] was “inactive” each time. In addition, the Potency entry in [13], in test [14], in [15], in test [16], in [20] and in test [18] was “inactive” throughout.
On to `CC(C)(C)OOC(C)(C)C`, for which the Potency entry in test [1], in [2], in test [3], in [4], in [5] and in test [6] was “inactive” throughout. Further, the Potency entry in test [19], in [8], in test [9], in test [10], in test [11] and in test [12] was “inactive” in each case. The Potency entry in test [13], in test [14], in test [15], in test [16], in test [20] and in test [17] was “inactive” in each case.
Turning to `COc1nc(NC(C)C)nc(NC(C)C)n1`, the Potency result in test [1], in test [2], in test [3], in test [4], in test [5] and in test [6] was “inactive” each time. In addition, the Potency entry in test [19], in test [7], in test [8], in test [9], in test [10] and in test [11] was “inactive” in each case. For the same compound, the Potency entry in [12], in test [13], in [14], in [16], in test [20] and in [17] was “inactive” each time. Further, the Potency result in test [18] was “inactive”.
`CCCOC(=O)c1cncn1C(C)c1ccccc1` (configuration not stated): the Potency result in test [1], in test [2], in test [3], in test [4], in test [5] and in test [6] was “inactive” each time. The Potency entry in test [19], in [7], in [8], in test [9], in [10] and in test [11] was “inactive” each time. In addition, the Potency result in test [12], in [13], in test [14], in test [15], in [16] and in test [20] was “inactive” in each case. Moreover, the Potency result in test [18] was “inactive”.
Regarding `Clc1ccc(C(c2ccc(Cl)cc2)C(Cl)(Cl)Cl)cc1`, the Potency in test [1] is 38.8 µM (active). For the same compound, the Potency entry in test [2], in test [3], in [4], in test [5], in test [6] and in [19] was “inactive” each time. Moreover, the Potency entry in [7], in [8], in test [10], in test [11], in [12] and in test [14] was “inactive” throughout. The Potency result in [15], in test [20], in [17] and in [18] was “inactive” each time.
As for `OCCSSCCO`, the Potency entry in [1], in test [2], in test [3], in test [4], in test [5] and in test [6] was “inactive” in each case. Besides, the Potency result in test [19], in [7], in test [9], in test [10], in [12] and in test [13] was “inactive” in each case. Also, the Potency result in test [14], in test [15], in [16], in [20], in test [17] and in test [18] was “inactive” throughout.

Source of the values: PubChem BioAssay (Tox21).
